Assay results reported in PubChem BioAssay (NCI).
The panel holds about 83,000 compounds, 20% with a hit somewhere; the sample as a whole holds those more often.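 Assay: single dose, 48 h. Readout: percent growth (0 = no net growth; negative = cell death). Active: <10.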 Calls of active or inactive are those of the source.

Legend:
Assay in all cases: NCI-60 one-dose screen, 48 h (100 = growth as untreated, 0 = no growth, -100 = all killed)
Conditions in all cases: 10 µM unless noted
[1] = test system: NCI-H23 lung
[2] = test system: NCI-H226 lung
[3] = test system: NCI-H322M lung
[4] = test system: HOP-62 NSCLC
[5] = test system: NCI-H460 lung
[6] = test system: HOP-92 NSCLC
[7] = test system: NCI-H522 lung
[8] = test system: A549/ATCC NSCLC
[9] = test system: 786-0 renal
[10] = test system: COLO 205 colon
[11] = test system: DU-145 prostate
[12] = test system: K-562 leukemia
[13] = test system: MALME-3M melanoma
[14] = test system: MDA-MB-231 breast
[15] = test system: RXF 393 renal
[16] = test system: SF-268 CNS
[17] = test system: SF-295 CNS
[18] = test system: SF-539 CNS
[19] = test system: UACC-257 melanoma
[20] = test system: M14 melanoma

Measured: growth

COc1ccc(C2CC(c3ccc(OC)cc3OC)=NN2c2ccc(S(N)(=O)=O)cc2)cc1 (stereo not drawn)
inactive: [1] 90.7% | [2] 101% | [3] 94.4% | [4] 119% | [5] 87.3% | [6] 77.7% | [7] 63.7% | [8] 59% | [9] 99.3% | [10] 112% | [11] 115% | [12] 58.3% | [13] 123% | [14] 110% | [15] 82.4% | [16] 161% | [17] 88.5% | [18] 103% | [19] 77.3% | [20] 96.2%

COc1cc(-c2nn(-c3cccc(NC(=O)Nc4ccc(Cl)c(Cl)c4)c3)cc2-c2ccncc2)ccc1Cl
active: [1] 1.67% | [2] 9.61% | [5] 2.32% | [6] -34.3% | [7] -14.7% | [8] -5.88% | [10] -80.4% | [12] 3.63% | [13] -19.9% | [14] -40.1% | [15] -22.8% | [19] -36.6% | [20] 0.293%
inactive: [3] 38.8% | [4] 10.2% | [9] 15.3% | [11] 20% | [16] 17.9% | [18] 12.3%

COc1cc(/C=C/C(=O)c2cccc(-n3cc(-c4cc(OC)c(OC)c(OC)c4)[nH]c3=O)c2)cc(OC)c1OC
inactive: [2] 58% | [3] 46% | [4] 42.9% | [8] 35.1% | [9] 19% | [11] 12.5% | [13] 28.9% | [14] 35.4% | [16] 20.9% | [19] 37.2%
active: [1] 6.11% | [5] -1.97% | [6] -12.2% | [7] -66.8% | [10] -36.1% | [12] 0.136% | [15] -79.5% | [18] -86.1% | [20] -0.87%

COc1cc(-c2nn(-c3cccc(NC(=O)c4ccc(Cl)c(C(F)(F)F)c4)c3)cc2-c2ccncc2)ccc1Cl
inactive: [1] 58.9% | [2] 56.3% | [3] 84.9% | [4] 53% | [5] 25.3% | [6] 22.5% | [8] 23.3% | [9] 59.5% | [10] 69.4% | [11] 65.4% | [13] 16.8% | [14] 25.8% | [16] 46.7% | [18] 33% | [19] 23.5% | [20] 26.2%
active: [7] 1.5% | [12] 8.65% | [15] -0.403%

COc1ccc(C2=Nn3c(nnc3-n3nc(C)cc3C)SC2)cc1
active: [5] 4.1% | [7] -9.16% | [10] -42.5% | [11] -15.9% | [12] 4.47% | [14] -7.82% | [15] 4.22% | [18] 1.51%
inactive: [1] 30.2% | [2] 57.4% | [3] 44.6% | [4] 29.7% | [6] 11.2% | [8] 10.2% | [9] 17.7% | [13] 49.9% | [16] 29.9% | [19] 64.7% | [20] 10%

Clc1cc2c(nn1)Nc1ccccc1S2
inactive: [1] 94.7% | [2] 104% | [3] 97.8% | [4] 97.5% | [5] 99.2% | [6] 83.6% | [7] 56.5% | [8] 91.7% | [9] 99.3% | [10] 116% | [11] 109% | [12] 98.2% | [13] 103% | [14] 114% | [16] 102% | [17] 108% | [18] 89% | [19] 73.5% | [20] 107%

CN(C)CCCN(c1nc(C(Cl)(Cl)Cl)ns1)c1nc(C(Cl)(Cl)Cl)ns1
inactive: [1] 58.9% | [2] 53.9% | [3] 65.5% | [4] 48.4% | [7] 39.4% | [8] 37.5% | [9] 42.4% | [10] 10.2% | [11] 75% | [13] 44.8% | [14] 39.4% | [15] 36.8% | [16] 34.3% | [18] 73.2% | [19] 19.8%
active: [5] 8.42% | [6] -0.62% | [12] 0.874% | [20] -19%

COc1ccc(C2C=C(c3ccc(Cl)cc3)N=C3SC=C(C)N32)c(Br)c1 (stereo not drawn)
inactive: [1] 50.1% | [2] 59.5% | [3] 55.2% | [4] 30.5% | [5] 13.4% | [6] 95.6% | [7] 23% | [8] 36.9% | [9] 47.2% | [10] 18.6% | [13] 43.6% | [14] 58.2% | [16] 43.4% | [18] 37.3% | [19] 39.4% | [20] 28.3%
active: [11] -31.5% | [12] 5.84% | [15] -7.69%
